Common to all, as to experiment: NCI-60 one-dose screen, 48 h (100 = growth as untreated, 0 = no growth, -100 = all killed)
What all share (conditions): 10 µM unless noted

In assay [1] the test system is SR leukemia.
Assay [2] has as its system RPMI-8226 leukemia.
The subject of assay [3] is OVCAR-8 ovarian.
For assay [4], the system named is OVCAR-5 ovarian.
Assay [5] has as its system SK-OV-3 ovarian.
For assay [6], the system named is IGROV1 ovarian.
Assay [7] concerns OVCAR-3 ovarian.
Assay [8] deals with HS 578T breast.
Assay [9] concerns NCI/ADR-RES ovarian.
For assay [10], the system named is T-47D breast.
Assay [11] relates to BT-549 breast.
Assay [12] deals with MDA-MB-435 melanoma.
Assay [13] deals with SW-620 colon.
In assay [14] the test system is MCF7 breast.
In assay [15] the test system is HCT-116 colon.
In assay [16] the test system is HCC-2998 colon.
The subject of assay [17] is KM12 colon.
For assay [18], the system named is OVCAR-4 ovarian.

This is part of a sample that, as a whole, favours compounds with a hit. Of some 83,000 tested, about 20% had one in any assay.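 Assay: single dose, 48 h. Readout: percent growth (0 = no net growth; negative = cell death). Active: <10.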 Unmarked numbers belong to inactive results. The source made the active and inactive calls.

From PubChem BioAssay (NCI) come the findings set out here.

Regarding `Cc1c(C(=O)Nc2ccccc2F)sc2c(=O)[nH]cnc12`, the growth in [1] is 28.5%; in assay [2], 96.7%; in [3], 97%; in [4], 123%; in assay [5], 97.5%; in assay [6] it was 76.4%. The growth in [7] is 93.7%; in assay [8] it was 98.2%; in assay [9] it was 66.2%; in [10], 90%; in [11], 85.3%; in assay [12], 6.84% (active). Besides, the growth in assay [13] is 76.8%; in assay [14], 76.9%; in [15], 88.6%; in assay [16], 93.2%; in assay [17], 61.8%.

Consider `C/C(=N\NC(=O)CSc1nc2ccccc2c(=O)n1CCc1ccc(S(N)(=O)=O)cc1)c1ccc(Br)cc1`, for which the growth is 51.1% in assay [1]; 49.7% in assay [2]; 34.6% in [3]; 111% in [4]; 96.4% in assay [5]; 100% in assay [6]. For the same compound, the growth in assay [7] is 128%; in assay [8] it was 90.8%; in assay [9], 79.1%; in [10], 91.9%; in assay [11], 93.9%; in [12] it was 78.3%. The growth is 77.3% in assay [13]; 80.5% in assay [14]; 41.2% in assay [15]; 90.7% in assay [16]; 74.1% in assay [17].

With `CO[C@H](C(=O)[C@@H](O)[C@@H](C)O)[C@@H]1Cc2cc3cc(O[C@H]4C[C@@H](O[C@H]5C[C@@H](O)[C@H](O)C(C)O5)[C@H](O)C(C)O4)c(C)c(O)c3c(O)c2C(=O)[C@H]1O[C@H]1C[C@@H](O[C@H]2C[C@@H](O[C@H]3C[C@](C)(O)C(=O)C(C)O3)[C@@H](O)C(C)O2)[C@H](O)C(C)O1` (stereo not given in full), the growth in assay [1] is 8.44% (active); in assay [2] it was -21% (active); in [3] it was 2.48% (active); in assay [4] it was 13.1%; in [5], 9.52% (active); in [6], 12.2%. For the same compound, the growth in [7] was -12.5% (active); in assay [8], -13.8% (active); in assay [9] it was 76%; in assay [10], -8.49% (active); in assay [11], -24.5% (active); in assay [12] it was -41.3% (active). Besides, the growth in [13] is 8.29% (active); in assay [14], 6.66% (active); in assay [15], 4.55% (active); in assay [16], -9.52% (active); in assay [17] it was 1.23% (active).

As for `OC(COCc1ccccc1)COCc1ccccc1`, the growth in assay [1] was 89.2%; in assay [2], 109%; in [3], 106%; in [4], 108%; in assay [5] it was 103%; in assay [6] it was 108%. In addition, the growth in [7] is 94.7%; in assay [9], 127%; in assay [10] it was 101%; in assay [11], 98.6%; in assay [12], 112%; in assay [13], 110%. The growth in assay [14] is 92.6%; in assay [15] it was 99%; in assay [16], 97.9%; in assay [17], 105%.

As for `CCN1CCN(Cc2ccc(NC(=O)Nc3ccc(-n4ccc5c(NC(=O)c6ccccc6)nccc54)cc3)cc2C(F)(F)F)CC1`, the growth in [1] was -30.9% (active); in assay [3] it was -28.5% (active); in [4], 30.7%; in assay [18], 78.8%; in assay [5], 62.7%; in [6], 43.9%. For the same compound, the growth was -51.9% (active) in assay [7]; 74.1% in assay [8]; 27.8% in [9]; 75.6% in [10]; 68.5% in assay [11]; -61.5% (active) in [12]. Moreover, the growth in [13] is -11.9% (active); in [14] it was -90% (active); in assay [15] it was -83.6% (active); in [16] it was 68.3%; in [17], 14.3%.

As to `c1ccc2oc(-c3cnc4nonc4n3)cc2c1`, the growth in assay [1] is 106%; in assay [3] it was 93.6%; in assay [4], 104%; in assay [18] it was 106%; in assay [5], 84.8%; in [6] it was 87.2%. The growth is 108% in assay [7]; 89.2% in assay [8]; 92.4% in assay [9]; 79.7% in assay [10]; 95.8% in [11]; 109% in assay [12]. In addition, the growth was 94% in assay [13], 88.5% in assay [14], 90.1% in [15] and 120% in assay [16].

On to `COc1cc2c(cc1OC)-c1cc(OC)c(OC)cc1C(CN(C)C)C2` (stereo not given), for which the growth in [1] was 53.9% [100 µM]; in [2] it was 67.7% [100 µM]; in assay [4], 86% [100 µM]; in assay [18], -20.7% [100 µM] (active); in assay [5], 6.96% [100 µM] (active); in [6], 60.7% [100 µM]. Moreover, the growth in assay [7] was 59.9% [100 µM]; in [9] it was 26.9% [100 µM]; in assay [10] it was 69.3% [100 µM]; in assay [11], 45.8% [100 µM]; in [12] it was 63.8% [100 µM]; in assay [13], 82.4% [100 µM]. The growth was 62% [100 µM] in assay [14], 70.7% [100 µM] in assay [15], 85.6% [100 µM] in assay [16] and 82.1% [100 µM] in [17].

Turning to `CN1C(=O)C(C(=O)/C=C/c2ccccc2C(=O)O)C(=O)N(C)C1=O`, the growth in assay [1] is 98.1%; in assay [3], 102%; in [4], 104%; in [18] it was 109%; in assay [5] it was 88.8%; in assay [6], 119%. Further, the growth in [7] is 110%; in [8], 98.5%; in assay [9], 114%; in [10], 89.2%; in assay [11], 90.4%; in assay [12], 101%. Besides, the growth in assay [13] was 109%; in [14], 112%; in assay [15] it was 97.3%; in assay [16], 116%; in assay [17] it was 104%.

For the compound `COc1cc(Cl)cc(-c2nn(C(=O)NCCN3CCOCC3)cc2-c2ccncc2)c1`, the growth in [1] is 29.8%; in assay [3] it was 72.9%; in assay [4], 99.5%; in [18], 102%; in [5], 48.7%; in assay [6], 61.5%. Besides, the growth in assay [7] was 20.3%; in assay [8], 97%; in assay [9], 60.9%; in [10], 57.4%; in [11], 115%; in assay [12], 2.37% (active). Further, the growth was 57.5% in [13]; 28.1% in [14]; 51.3% in assay [15]; 88.6% in assay [16]; 61.7% in [17].
